A selection: hits, their analogues and other compounds. The true share with any hit is near 3.7%.
Bead autofluor = compound fluorescence in toxin protease inhibitor counterscreen; compound autofluorescence counterscreen, microsphere flow cytometry; active compounds read high; fluorescence intensity (test concentration not listed); 360,000 compounds, 3.1% hits; in the data active = fluorescence intensity above about 16000; inconclusive = no clear call, values can overlap the other calls
BoNT-F LC inh = BoNT F light chain protease inhibition | Multiplex microsphere protease cleavage assay, flow cytometry | inhibition, % at 10 µM | 360,000 compounds, 0.22% hits | AID 588497; in the data active = inhibition above about 35%, passing the limit was not always enough; inconclusive = no clear call, values can overlap the other calls
Anthrax LF inh2 = inhibitors of Bacillus anthracis lethal factor protease; 360,000 compounds, 0.12% hits; multiplex microsphere protease cleavage assay, LF; P15917; inhibition, % at 10 µM
MazF activator = activators of E. coli MazEF toxin-antitoxin RNase; FAM/BHQ RNA-DNA oligo cleavage fluorescence, 5 h; P0AE70; 350,000 compounds, 0.32% hits; activation, % at 20 µM; in the data active = activation above about 50%
Target sequence (P0AE70 whole entry, looked up): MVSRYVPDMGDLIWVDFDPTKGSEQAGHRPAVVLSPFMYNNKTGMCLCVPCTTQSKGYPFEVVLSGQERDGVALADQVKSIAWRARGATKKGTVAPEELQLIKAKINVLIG
BoNT-A LC inh2 = BoNT A light chain protease inhibition | multiplex microsphere protease substrate cleavage, flow cytometry | inhibition, % at 10 µM | 360,000 compounds, 0.17% hits | AID 588499
A number is an active result; 0 = inactive; ? = inconclusive; - = no result shown. Cut-off read from the data, not from the text of the source, unless noted: active = inhibition above about 30%; inconclusive = no clear call, values can overlap the other calls; inactive = below that.

SMILES	Bead autofluor	BoNT-F LC inh	Anthrax LF inh2	MazF activator	BoNT-A LC inh2
CCS(=O)(=O)N1CCC(C(=O)Oc2ccc(C(=O)OC)cc2)CC1	0	0	0	0	0
CC(NC(=O)NC12CC3CC(CC(C3)C1)C2)C1CCCO1 (stereo not given)	21432	0	0	0	?
CN1OC[C@@H]2CN(Cc3ccc4c(c3)OCO4)[C@H](c3ccc(N4CCCCC4)cc3)C[C@@H]21	23460	0	0	-	0
CCCCOC(=O)C1=C(C)Nc2ncnn2C1c1cc(OC)ccc1OC (stereo not given)	19006	0	0	0	0
CS(=O)(=O)N1CCN(C/C=C/c2ccccc2)CC1	0	0	0	0	0
COCCCNC(=S)NNC(=S)Nc1ccc(F)cc1F	21111	0	0	0	?
CCNC(=S)NNC(=O)Nc1ccccc1	23334	0	0	0	0
COC(=O)CSc1cc(C)nc(SC)n1	20467	0	0	0	0
C=CCNC(=O)c1ccc(-c2nc(-c3ccc(Cl)c(Cl)c3)cs2)cc1	22537	0	0	0	?
COc1ccc(OC)c(-n2c(-c3cccc(C)c3)n[nH]c2=S)c1	0	0	0	0	0
Cn1c(CN2CCOCC2)c(C#N)c2ccccc21	17523	0	0	0	0
N#Cc1ccc(C23OCCN2CCn2c3c3ccccc3[n+]2[O-])cc1 (stereo not given)	0	0	0	0	0
Cc1nn(CC(=O)Nc2ccccc2)c(=O)c2ccccc12	-	-	-	0	-
CCOC(=O)C1CCN(Cc2ccc(F)cc2)CC1	16511	0	0	0	0
CCc1nc(N2CCCCC2C(=O)O)c2oc3ccccc3c2n1 (stereo not given)	0	0	0	0	0
Cc1cc(/C=C2\Sc3ccccc3N2C)cc(C)[n+]1CC1CCCO1 (stereo not given)	0	0	0	0	42
O=C(CCN1CCN(Cc2ccccc2)CC1)Nc1ccc(OCc2ccccc2)cc1	17367	0	0	0	0
COc1ccc(-c2cnn3c(N)c(S(=O)(=O)C(C)(C)C)cnc23)cc1	21645	0	0	0	?
COC(=O)CCCCC1SCC2NC(=O)NC21O (stereo not given)	0	79	0	0	0
Cc1cc(C(F)(F)F)n(-c2nc(C(=O)NNS(=O)(=O)c3ccccc3)cs2)n1	-	-	-	0	-
O=C(CCc1ccccc1)Nc1ccc(NC(=O)c2ccco2)cc1	0	0	0	0	0
CCN1CCN(c2ccc(NC(=O)c3ccc4c(c3)OCO4)cc2)CC1	16331	0	0	0	0
O=C(NCCOc1ccccc1F)c1cc(F)c(F)cc1Cl	0	0	0	0	0
C=CCn1c(SCc2nc3ccccc3[nH]2)nnc1-c1ccccn1	18300	0	0	0	?
O=C(Nc1nc(-c2ccccc2)cs1)C1CCCCN1S(=O)(=O)c1ccccc1 (stereo not given)	?	0	0	0	0
SMILES	Bead autofluor	BoNT-F LC inh	Anthrax LF inh2	MazF activator	BoNT-A LC inh2
CCOC(=O)N1CCN(c2cc(=O)n(-c3ccc(OC)cc3)c(=O)[nH]2)CC1	0	0	0	0	0
Cc1cn([C@H]2C[C@H](O)[C@@H](/C=C/C(=O)NCc3ccco3)O2)c(=O)[nH]c1=O	0	0	0	-	0
O=C(COc1ccc(F)cc1Br)NCCCN1CCCC1=O	0	0	0	0	0
Cc1ccn(-c2ccc([N+](=O)[O-])cc2)n1	20585	0	0	0	0
Cc1ccc(C)c(Cn2nnc3c(=O)[nH]c(C4CCCN(C(=O)CC(C)C)C4)nc32)c1 (stereo not given)	21556	0	0	0	0
S=C(NCc1ccc2c(c1)OCO2)Nc1ccc(-c2nc3ccccc3[nH]2)cc1	0	0	0	50	0
Cn1c(NCCCN2CCOCC2)nc2c1c(=O)n(Cc1ccc(Cl)cc1Cl)c(=O)n2C	21423	0	0	0	0
O=C(NCc1cccs1)c1noc2c1CCCCC2	16908	0	0	0	0
CCCn1c(N)c(C(=O)COC(=O)CCNS(=O)(=O)c2ccccc2F)c(=O)[nH]c1=O	0	0	0	0	0
CC(CCc1ccccc1)NC(=O)CNC(=O)c1cccs1 (stereo not given)	0	0	0	0	0
Cc1cccc(NC(=O)CSc2nc3nc(C)cc(C)n3n2)c1	0	0	0	0	0
O=C(Nc1ccccc1)OC1CCS(=O)(=O)C1 (stereo not given)	0	0	0	0	0
Cn1c(CN2CCCC2)c(C#N)c2ccccc21	0	0	0	0	0
O=c1c(C(c2ccc(F)cc2)c2c(O)nc3n(c2=O)CCS3)c(O)nc2n1CCS2	0	?	0	288.6	0
